Mtb betalactam – beta-lactam sensitization of Mtb H37Rv; M. tuberculosis H37Rv growth with meropenem, percent inhibition; inhibition, % at 25 µM; 330,000 compounds, 0.27% hits; AID 434955; call rule not given here;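 also: growth measured after seven days incubation then overnight dye step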
Mtb hypoxia rep – inhibitors of hypoxia-regulated fluorescent reporter in Mycobacterium tuberculosis. M. tuberculosis hypoxia-regulated fluorescent reporter, fluorescence. 300,000 compounds, 0.1% hits. fluorescence inhibition, % (test concentration not listed); in the data active = fluorescence inhibition mostly above about 23%, no sharp cut-off; inactive = mostly below about 17%
PriA SSB inh – blocks PriA binding to SSB C-terminal tail; AlphaScreen SSBct-PriA binding, biotinylated peptide; inhibition, % at 33 µM; 430,000 compounds, 0.6% hits; AID 1272365; in the data active = inhibition mostly above about 37%, no sharp cut-off; inactive = mostly below about 20%
Sa RN4220 lethal – S. aureus RN4220 growth inhibition | 330,000 compounds, 0.33% hits | inhibition, % (concentration not given with the values) | OD600, 16 h; in the data active = inhibition above about 85%
Sa ugtP lethal – growth inhibition of S. aureus ugtP deletion strain | S. aureus RN4220 ugtP deletion, OD600 growth, 16 h | growth inhibition, % (no concentration beside the values) | 330,000 compounds, 0.54% hits; in the data active = growth inhibition above about 68%
A number is an active result; ! = not active in a repeat. Only some compounds are listed: those with a hit (about 1% of all), similar ones and a draw of the others.

Results for CC(C)c1cc(C(=O)N2CCc3ccccc3C2)nn1-c1nc2ccccc2s1 ?
PriA SSB inh: inactive

How did CN(C)CCn1nnnc1SCC1=C(C(=O)O)N2C(=O)[C@@H](NC(=O)Cc3csc(N)n3)[C@H]2SC1 do in these assays?
Mtb betalactam: inactive; PriA SSB inh: inactive

Results for CC(=O)N(Cc1ccccc1)c1ncc2c(n1)c(=O)c(C#N)c1ccccn12 ?
Mtb betalactam: inactive; Mtb hypoxia rep: inactive; PriA SSB inh: 48.4; Sa RN4220 lethal: inactive; Sa ugtP lethal: inactive

Results for O=C(NN=Cc1ccc(OCc2ccccc2)cc1)c1ccncc1 ?
Mtb hypoxia rep: 36; PriA SSB inh: inactive; Sa RN4220 lethal: inactive; Sa ugtP lethal: inactive

Results for COc1ccc(F)cc1S(=O)(=O)N1CCN(c2ccc(-c3cccs3)nn2)CC1 ?
PriA SSB inh: inactive

What do the screens show for `COc1ccc(NC(=S)Nc2ncccc2C)c(OC)c1`?
Mtb betalactam: inactive; Mtb hypoxia rep: inactive; PriA SSB inh: 46; Sa RN4220 lethal: inactive; Sa ugtP lethal: inactive

Results for CNC(=O)NC(=O)CSc1cccc2cccnc12 ?
PriA SSB inh: inactive

What do the screens show for `COc1ccc(C(=O)N2CCN(c3cc(C(F)(F)F)ncn3)CC2)c(OC)n1`?
PriA SSB inh: inactive

Results for CCN1CCN(c2oc(-c3ccccc3C)nc2S(=O)(=O)c2ccccc2)CC1 ?
Mtb hypoxia rep: inactive; PriA SSB inh: 39; Sa RN4220 lethal: inactive; Sa ugtP lethal: inactive

Results for O=C(NCC1CCN(C(=O)c2ccccc2F)CC1)C(=O)Nc1cc2c3c(c1)CC(=O)N3CCC2 ?
PriA SSB inh: inactive

What do the screens show for `COc1cc(OC)c2c(-c3ccccc3)cc(=O)oc2c1C(CCN1CCCC(C)C1)c1ccc(N(C)C)cc1` (stereo not given)?
Mtb betalactam: inactive; PriA SSB inh: 97; Sa RN4220 lethal: inactive; Sa ugtP lethal: inactive

What do the screens show for `O=C(NC(=S)N(Cc1ccccc1)Cc1ccccc1)c1ccccc1F`?
Mtb betalactam: inactive; Mtb hypoxia rep: inactive; PriA SSB inh: inactive; Sa RN4220 lethal: 95; Sa ugtP lethal: 94

What do the screens show for `Clc1ccc(C(Cn2ccnc2)OCc2csc3c(Cl)cccc23)c(Cl)c1` (stereo not given)?
Mtb betalactam: inactive; Mtb hypoxia rep: inactive; PriA SSB inh: inactive; Sa RN4220 lethal: 99.2; Sa ugtP lethal: 96.4

What do the screens show for `Cc1ccc2nc(N(CCCN(C)C)C(=O)c3cc(-c4cccs4)nc4ccccc34)sc2c1`?
Mtb betalactam: inactive; Mtb hypoxia rep: inactive; PriA SSB inh: 44; Sa RN4220 lethal: inactive; Sa ugtP lethal: inactive

Results for Cc1nc2c(c(=O)c3ccccc3n2C)c(=O)n1C1CCCCCC1 ?
Mtb betalactam: inactive; Mtb hypoxia rep: inactive; PriA SSB inh: inactive; Sa RN4220 lethal: inactive; Sa ugtP lethal: inactive

Results for Cc1ccc(N)c(C)c1 ?
Mtb betalactam: inactive; Mtb hypoxia rep: inactive; PriA SSB inh: inactive; Sa RN4220 lethal: inactive; Sa ugtP lethal: inactive

What do the screens show for `O=C(/C=C/c1cccs1)Nc1onc2c1CCC2`?
PriA SSB inh: inactive

What do the screens show for `CN(C)CCCN(C(=O)c1cc(-c2cccs2)nc2ccccc12)c1nc2c(F)cccc2s1`?
Mtb betalactam: inactive; Mtb hypoxia rep: inactive; PriA SSB inh: 52!; Sa RN4220 lethal: inactive; Sa ugtP lethal: inactive

How did Cc1ncc(CO)c(C=NNc2ccc(C(F)(F)F)cn2)c1O do in these assays?
PriA SSB inh: 71.7

How did Cc1c2ccncc2cc2c1[nH]c1ccccc12 do in these assays?
Mtb hypoxia rep: inactive; PriA SSB inh: inactive; Sa RN4220 lethal: inactive; Sa ugtP lethal: inactive

How did CC1CC(=NNc2ccc(S(N)(=O)=O)cc2[N+](=O)[O-])CC(C)(C)C1 (stereo not given) do in these assays?
Mtb hypoxia rep: inactive; PriA SSB inh: 52; Sa RN4220 lethal: inactive; Sa ugtP lethal: inactive

How did COC(=O)c1ccc(NC(=O)CSc2nnc(-c3ccc(=O)n(C)c3)n2C)cc1 do in these assays?
PriA SSB inh: inactive

Results for CC(C)[C@@H]1CC[C@@H](C)C[C@H]1OC(=O)C[n+]1cc(-c2ccc(Cl)cc2)n2c1CCCCC2 ?
Mtb betalactam: inactive; PriA SSB inh: inactive; Sa RN4220 lethal: 100.6; Sa ugtP lethal: 100.4

What do the screens show for `COc1ccc(OC)c(Nc2nc(-c3sc(C)nc3C)cs2)c1`?
Mtb betalactam: inactive; Mtb hypoxia rep: inactive; PriA SSB inh: 46.8; Sa RN4220 lethal: inactive; Sa ugtP lethal: inactive

Results for O=C(Nc1c(F)cccc1F)N1CCN(c2ccc(-n3cncn3)nn2)CC1 ?
PriA SSB inh: inactive

What do the screens show for `Cc1cc2cc(CNC(=S)Nc3ccccc3)ccc2n1C`?
PriA SSB inh: inactive

How did O=C(NCCCn1ccnc1)C(=O)NCC1OCCN1S(=O)(=O)c1ccc(Cl)cc1 (stereo not given) do in these assays?
Mtb betalactam: inactive; Mtb hypoxia rep: inactive; PriA SSB inh: 60.9; Sa RN4220 lethal: inactive; Sa ugtP lethal: inactive

What do the screens show for `S=C(NNc1ccnc2cc(Cl)ccc12)Nc1ccc(Cl)cc1Cl`?
Mtb betalactam: inactive; Mtb hypoxia rep: inactive; PriA SSB inh: inactive; Sa RN4220 lethal: 90; Sa ugtP lethal: inactive

Results for COc1ccc(Nc2nc(OC)nc(OC)n2)cc1 ?
Mtb betalactam: inactive; Mtb hypoxia rep: inactive; PriA SSB inh: inactive; Sa RN4220 lethal: inactive; Sa ugtP lethal: inactive

What do the screens show for `C=CCn1c(-c2ccc(OC)cc2)cnc1SCC(=O)Nc1cccc(Cl)c1`?
PriA SSB inh: 39.0

What do the screens show for `O=C(Nc1ccccc1)Nc1ccno1`?
Mtb betalactam: inactive; Mtb hypoxia rep: 94.5; PriA SSB inh: inactive; Sa RN4220 lethal: inactive; Sa ugtP lethal: inactive

Results for CCn1cc2[nH]c(=O)n(-c3ccc(C)cc3)c(=O)c2n1 ?
PriA SSB inh: inactive

How did Cc1cc2cc(CNS(=O)(=O)c3ccc4ccccc4c3)ccc2n1C do in these assays?
Mtb betalactam: inactive; Mtb hypoxia rep: inactive; PriA SSB inh: inactive; Sa RN4220 lethal: inactive; Sa ugtP lethal: inactive

What do the screens show for `Cc1cc(N2CCCCC2)nc(-c2ccc(Br)cc2)n1`?
Mtb betalactam: inactive; Mtb hypoxia rep: inactive; PriA SSB inh: inactive; Sa RN4220 lethal: inactive; Sa ugtP lethal: 86.5

How did CCOC(=O)c1c(-c2ccc(C)o2)csc1NC(=O)CSc1nc2sc(C)c(C)c2c(=O)n1-c1ccccc1 do in these assays?
PriA SSB inh: inactive

Results for O=C(CCC(=O)N1CC2C[C@H](C1)Cn1c2cccc1=O)NCc1ccc(F)cc1 ?
PriA SSB inh: inactive

What do the screens show for `O=C(Nc1nccs1)c1ccc(N2CCOCC2)c([N+](=O)[O-])c1`?
Mtb betalactam: inactive; PriA SSB inh: inactive

How did COc1ccc(C(=O)Nc2nc(-c3ccccn3)cs2)cc1OC do in these assays?
PriA SSB inh: 114

What do the screens show for `COc1ccc2nc(-c3ccc(Cl)c(NC(=O)c4cc(Cl)ccc4Cl)c3)cn2n1`?
PriA SSB inh: inactive

What do the screens show for `CCOC(=O)c1cc(OCC(=O)Nc2ccc(Br)cc2)c2cc(Cl)ccc2n1`?
PriA SSB inh: inactive

What do the screens show for `CCN1CCN(Cc2ccc(NC(=O)c3cc(NC(=O)c4ccno4)cc(OC)c3)cc2C(F)(F)F)CC1`?
Mtb betalactam: inactive; PriA SSB inh: inactive

Results for O=C(Nc1nc(-c2ccccn2)cs1)c1ccc(F)cc1 ?
PriA SSB inh: 107
